Only some compounds are listed: those with a hit (about 3.9% of all), similar ones and a draw of the others.
TWEAK-Fn14 inh = inhibitors of TWEAK-Fn14 interaction signaling; TWEAK-stimulated Fn14 reporter cells, luciferase luminescence, 8 h; inhibition, % at 10 µM; 360,000 tested, 2% active; AID 1159606; in the data active = inhibition above about 50%
HIF-2a block = inhibitors of HIF-2a. 786-0 RCC cells HIF-2a reporter, luciferase luminescence, overnight. inhibition, % at 18.8 µM. 360,000 tested, 0.72% active;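 active = inhibition of the luminescence signal of 40% or more relative to plate controls, in a single-dose primary screen at 18.75 µM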
TROY NFkB inh = TROY signaling inhibition; Q293 LMP1-TROYcd NF-kB luciferase reporter, 4 h; inhibition, % at 10 µM; 360,000 tested, 0.98% active;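 active = compounds whose plate-normalised and pattern-corrected inhibition of the luciferase reporter signal at the single screening dose is 50% or more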
C8 TRAIL sens = sensitizes caspase-8 expressing cells to TRAIL; NB7+C8 cells + TRAIL, ATPlite viability luminescence; inhibition (viability loss, TRAIL sensitization), % at 10 µM; 360,000 tested, 1% active; AID 624354;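 active = compounds causing at least 50% loss of cell viability in the single-dose screen, relative to plate controls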
aSyn 5UTR inh = 5' untranslated region of α-synuclein, MLPCN primary screen; 300,000 tested, 0.82% active; inhibition, % (tested at 7.5 µM); alpha-synuclein 5'UTR reporter, inhibitor activity; AID 1813; in the data active = inhibition above about 60%;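 also: H4 neuroglioblastoma cells stably carrying SNCA 5'UTR luciferase fusion; 0% = DMSO wells and 100% = positive control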
HSP90 inh = blocks HSP90-mediated luciferase refolding in reticulocyte lysate; Rabbit reticulocyte lysate, luciferase refolding luminescence, 3 h; inhibition, % at 5.6 µM; 290,000 tested, 0.91% active; AID 1789;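 active = inhibition above the screen-wide mean plus 3 SD, computed separately per campaign, cut at about 16% in these data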;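 also: 0% = DMSO wells and 100% = 60 µM geldanamycin wells; inhibitors lower the luminescence because luciferase stays unfolded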
An asterisk follows results filed as active; x = not tested or not shown.

SMILES	TWEAK-Fn14 inh	HIF-2a block	TROY NFkB inh	C8 TRAIL sens	aSyn 5UTR inh	HSP90 inh
O=c1[nH]nc(Sc2ncnc3sccc23)n1CCc1ccccc1	57*	29	22	19	-43	0
O=C(NNc1ncnc2c1cnn2-c1cccc(Cl)c1)c1ccco1	12	-65	-29	5	-158	3
N/C(=N\OC(=O)c1ccc(Br)cc1)c1ccccc1	27	-262	-7	84*	-190	-3
Cc1ccc(C(=O)Oc2cc(C)n(C)c(=O)c2)cc1	54*	10	41	-17	4	-1
Oc1ccccc1N1CCN(C(=S)Nc2ccc(SC(F)F)cc2)CC1	41	-5	15	-6	-35	2
O=C(COC(=O)c1ccc(F)c(S(=O)(=O)N2CCOCC2)c1)NCCc1ccc(F)cc1	-15	0	17	12	x	x
O=C(CC(Nc1ccc(Cl)cc1)C(=O)O)c1ccccc1 (stereo not drawn)	-26	-178	-36	62*	-69	-3
O=C(CCC1CCCC1)Nc1ccc(C(=O)NCc2cccnc2)cc1	-23	14	10	-14	72*	3
Clc1cccc(CN2CCc3c([nH]c4ccccc34)C2)c1	13	28	2	20	-30	4
Cc1ccc(NC(=O)c2noc3c2CCC3)cc1C	56*	-131	15	27	-75	2
C[C@@H]1CN([C@@H](C)CO)C(=O)Cc2cc(NC(=O)Nc3ccc(F)cc3)ccc2O[C@@H]1CN(C)Cc1ccc(Cl)c(Cl)c1	60*	-39	21	-7	x	x
COc1ccc(-c2nnc(SCC(=O)c3cc(C)n(Cc4cccs4)c3C)o2)cc1	22	7	-13	-5	-4	5
COc1ccc(-c2ccc(SC)nn2)cc1	88*	10	46	86*	75*	43*
COC(=O)C(C)N1C(=O)S/C(=C/c2cc(C)n(-c3ccccn3)c2C)C1=O (stereo not drawn)	-12	-118	14	58*	-83	11
Cc1ccc(-c2nc3cc(C)ccc3o2)cc1	84*	-69	65*	54*	73*	13
COc1ccc(Cc2nc(-c3ccncc3)no2)cc1	36	-84	50*	5	-79	6
O=C(Nc1nc2ccccc2s1)c1cnccn1	56*	-138	12	34	-39	6
CCC[C@@H](CN[C@@H](CNC)C(C)C)NCCCCc1ccccc1	-4	-7	-14	4	-14	-2
COc1cc(/C=N/n2cnnc2)ccc1OC(=O)c1ccncc1	0	28	63*	-10	9	0
CCOc1ccc(CNC(=O)C2CCCN(S(=O)(=O)N3CCC(C)CC3)C2)cc1OC (stereo not drawn)	10	5	14	8	x	x
CCOc1ccc(-c2cc(C(=O)N3CCC(C)CC3)c3ccccc3n2)cc1	4	-186	-36	54*	-128	0
C(=Nn1cnnc1)c1ccc2c(c1)CCC2	6	-4	-18	3	x	x
O=C(C[C@@H]1CC[C@H](NC(=O)Nc2ccc(F)cc2)[C@@H](CO)O1)NCc1cccc(F)c1	x	1	x	-8	x	x
Cc1cccc(N2CCN(C(=O)c3ccc(S(=O)(=O)N(C)c4ccccc4)cc3)CC2)c1C	61*	11	30	13	x	x
N#C/C(=C\c1cn(Cc2cccc(F)c2)c2ccccc12)C(=O)NCc1ccco1	-99	3	6	5	65*	-1
SMILES	TWEAK-Fn14 inh	HIF-2a block	TROY NFkB inh	C8 TRAIL sens	aSyn 5UTR inh	HSP90 inh
c1cnc2ccc(C(c3nnnn3C3CCCC3)N3CCN(c4nc5ccccc5s4)CC3)cc2c1 (stereo not drawn)	-23	19	-6	18	x	2
CCCc1cc(NCCCN2CCOCC2)n2c(nc3ccccc32)c1C#N	82*	16	x	-2	17	-1
CCC(C)(C)C1CCc2[nH]nc(C(=O)NN)c2C1 (stereo not drawn)	45	18	69*	-9	-12	13
O=C(O)c1ccccc1NC(=O)C1CCN(S(=O)(=O)c2ccc3c(c2)OCCO3)CC1	-33	21	3	5	x	x
CCCCc1c(-c2cccc(Br)c2)ncn1CCc1ccccc1OC	23	-61	26	31	x	x
COc1ccc(C=O)c(OCc2cn(CC(=O)c3ccc(O)cc3)nn2)c1	12	1	4	11	x	x
CCN(CC)S(=O)(=O)c1ccc(Cl)c(NC(=O)COC(=O)c2nc3nc(C)cc(C)n3n2)c1	9	9	-6	-14	x	x
COC(=O)c1cc(CSc2nc3ccc(C)cc3[nH]2)oc1C	92*	-54	x	2	1	12
COc1ccccc1C=NN=C(NN=Cc1ccccc1OC)NN=Cc1ccccc1OC	101*	-147	56*	69*	x	x
Cc1nccc(-c2ccc(-n3cnc4ccccc43)cc2)n1	13	-75	-9	0	-96	5
CCOc1ccccc1C1CC(=O)Nc2cc3c(cc21)OCCO3 (stereo not drawn)	17	21	23	-8	92*	1
CCc1cc2c(=O)c(-c3nc4ccccc4[nH]3)coc2c(CN2CCCCC2C)c1O (stereo not drawn)	17	-5	17	0	-11	0
COCCNC(=O)C1(C)CCN(C(=O)c2cccnc2Oc2ccccc2)C1 (stereo not drawn)	1	8	-12	-8	x	x
COc1ccc(Cc2c(-c3ccco3)nc3c(C)cc(Br)cn23)c(C)c1	19	1	13	-16	x	x
COc1ccc(-n2c(C)cc(/C=C3/SC(=S)N(C)C3=O)c2C)cc1	70*	-121	52*	10	-85	1
CCOc1ccc(CNC(=O)C2CCCN(S(C)(=O)=O)C2)cc1OC (stereo not drawn)	92*	-18	-14	3	19	-1
COc1cc2c(c(OC)c1OC)C(=O)CO2	-20	12	26	7	x	x
C=C1CCCC2OC(CC3=CC4/C(C)=C/CC(C)CC(/C=C(\C)C(O)C5CC(O)C(O)C(CCC(O)/C=C/C(C)=C/CCC6=NCCC(C3)C64C)O5)OC(=O)CC3OC(C(O)C1)C(O)C3O)CC(O)C2O (stereo not drawn)	-4	5	13	22	x	x
COc1ccc(CCNC(=O)c2ccc(N(C)S(=O)(=O)c3ccc(C)cc3)cc2)cc1	2	26	3	-8	-3	-1
O=C(NCCc1cn2cccnc2n1)C1CCC(=O)N(Cc2ccccc2F)C1 (stereo not drawn)	-23	2	-14	8	x	x

High-throughput results (PubChem BioAssay)
